An excerpt weighted towards active compounds, which were near 2.4% of everything screened.
eIF4E-4G inh: eIF4E–eIF4G protein interaction inhibitors, primary screen, biochemical, uHTS, TR-FRET, eIF4GI fragment. Eukaryotic translation initiation factor 4E (Mus musculus) + Eukaryotic translation …. TR-FRET eIF4E-eIF4GI(517-606) binding, 2 h. inhibition, % at 21.7 µM. 0.37% of 220,000 active. AID 782, 2007;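 active = inhibition above about 30%, limit read from the data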;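 also: 0% = full FRET control wells and 100% = background wells lacking eIF4GI fragment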
M18AAP inhibitor: PfM18AAP inhibitors, malaria aminopeptidase, primary screen, biochemical, QFRET, recombinant enzyme; inhibition, % at 7.35 µM; 1.2% of 290,000 active; M18 aspartyl aminopeptidase (Plasmodium falciparum 3D7); AID 1822, 2009; H-Glu-NHMec fluorogenic cleavage;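 active = inhibition above the campaign mean inhibition over all tested compounds plus 3 SD, cut at about 28% in these data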;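 also: 0% = plate median of test compound wells and 100% = 2 mM ZnCl2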
PABP1 MLLE inh: inhibitors of PABP1 MLLE–PAM2 peptide binding, primary screen, biochemical, fluorescence polarization, FITC-PAM2, GST-MLLE | inhibition, % at 20 µM | AID 588489, 2011 | Polyadenylate-binding protein 1 (Homo sapiens), P11940 | 0.36% of 360,000 active; in the data active = inhibition above about 35%, passing the limit was not always enough;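 also: plate controls were DMSO wells with GST-MLLE for no effect and wells lacking GST-MLLE protein for full effect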
eIF4H inh: human eIF4H binding inhibitors, primary screen, translation initiation inhibitor project, biochemical, uHTS, fluorescence polarization; Eukaryotic translation initiation factor 4H (Homo sapiens), Q15056; eIF4H fluorescence polarization binding assay; inhibition, % at 35 µM; 0.94% of 290,000 active; AID 2012, 2009;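 also: calls also rest on retests at 20 µM and on dose response follow-up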
PERK inhibitor: block of dimerizer-induced PERK translation repression, primary screen, PERK inhibitor project, CHO PERK-DD cells, SEAP luminescence, HTS; 0.17% of 220,000 active; AID 1416, 2008; Eukaryotic translation initiation factor 2-alpha kinase 3 (Homo sapiens), Q9NZJ5; inhibition, % at 5.6 µM; CHO PERK-DD fusion, SEAP luminescence translation reporter;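 active = inhibition above the mean inhibition of all tested compounds plus 3 SD, set separately per screening campaign, cut at about 2.9% in these data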;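 also: PERK kinase domain activated by AP20187 dimerizer at 100 nM; 0% = DMSO with dimerizer and 100% = rapamycin at 8.4 µM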
Target sequence (Q9NZJ5 whole entry, looked up, the tested form may be a part): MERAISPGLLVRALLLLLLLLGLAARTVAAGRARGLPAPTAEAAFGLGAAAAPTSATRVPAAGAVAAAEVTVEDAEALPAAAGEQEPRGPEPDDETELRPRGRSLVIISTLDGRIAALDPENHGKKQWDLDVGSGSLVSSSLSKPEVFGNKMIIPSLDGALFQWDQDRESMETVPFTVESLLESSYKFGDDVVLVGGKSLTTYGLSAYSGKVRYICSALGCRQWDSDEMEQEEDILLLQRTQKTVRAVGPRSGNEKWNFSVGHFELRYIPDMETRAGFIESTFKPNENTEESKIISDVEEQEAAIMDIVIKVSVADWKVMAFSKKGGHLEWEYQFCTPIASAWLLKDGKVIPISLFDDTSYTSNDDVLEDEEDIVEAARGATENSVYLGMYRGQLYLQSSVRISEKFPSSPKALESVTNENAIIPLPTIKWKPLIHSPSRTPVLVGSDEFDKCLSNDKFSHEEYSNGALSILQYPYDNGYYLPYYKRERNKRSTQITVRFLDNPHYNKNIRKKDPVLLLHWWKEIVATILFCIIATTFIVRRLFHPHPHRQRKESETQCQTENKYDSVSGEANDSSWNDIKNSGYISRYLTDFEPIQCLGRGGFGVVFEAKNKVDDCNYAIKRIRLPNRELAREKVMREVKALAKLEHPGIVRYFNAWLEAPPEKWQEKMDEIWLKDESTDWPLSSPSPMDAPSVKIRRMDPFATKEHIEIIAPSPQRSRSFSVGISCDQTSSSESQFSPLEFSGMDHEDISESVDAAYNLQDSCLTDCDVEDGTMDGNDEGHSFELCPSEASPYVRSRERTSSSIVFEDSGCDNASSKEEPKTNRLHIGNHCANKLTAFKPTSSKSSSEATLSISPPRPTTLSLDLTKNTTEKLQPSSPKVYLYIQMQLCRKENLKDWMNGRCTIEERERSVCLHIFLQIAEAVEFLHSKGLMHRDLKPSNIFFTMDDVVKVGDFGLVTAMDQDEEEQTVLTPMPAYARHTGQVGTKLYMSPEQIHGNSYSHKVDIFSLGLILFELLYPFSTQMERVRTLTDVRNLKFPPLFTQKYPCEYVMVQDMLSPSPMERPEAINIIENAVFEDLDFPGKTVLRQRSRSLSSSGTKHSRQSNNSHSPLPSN
PABP FP inh: PABP poly(A) RNA binding inhibitors, primary screen, biochemical, fluorescence polarization, uHTS; 1% of 290,000 active; Polyadenylate-binding protein 1 (Homo sapiens), P11940; inhibition, % at 35 µM;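 also: calls also rest on retests at 20 µM and on dose response follow-up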
Active calls of the source: *; u = inconclusive; x = no result given; + = active, no number. Unless noted, no rule for the calls is given here.

SMILES	eIF4E-4G inh	M18AAP inhibitor	PABP1 MLLE inh	eIF4H inh	PERK inhibitor	PABP FP inh
Cc1ccc2cc(C#N)c(N3CCCN(C(=O)C4CCCO4)CC3)nc2c1C (stereo unspecified)	1	-5	-4	94*	-1	107*
O=C(O)c1cccc(-c2ccc(/C=N/NC(=O)C3COc4ccccc4O3)o2)c1 (stereo unspecified)	1	4	-5	72*	-1	12
O=[N+]([O-])c1ccc(O)c2ncccc12	5	10	1	8	2	9
COc1ccc(OCc2nc(-c3ccc(F)c(F)c3)cs2)cc1	-1	-3	1	-2	3.3*	3
CCCNC(=O)C1(C)CCCN(CCC(=O)c2ccccc2)C1 (stereo unspecified)	x	x	25	x	x	x
COc1ccc(OC)c(S(=O)(=O)N/N=C\c2c[nH]c3ccccc23)c1	x	-10	-1	-3	x	0
N#Cc1c(SCC(=O)Nc2nccs2)sc2c(O)cc(=O)[nH]c12	x	29*	-23	68*	x	38*
O=C(O)c1ccc(Nc2nc(-c3cccnc3)nc3ccccc23)cc1	-1	4	x	35	2	26
O=C(Nc1ccc(S(=O)(=O)Nc2nccs2)cc1)c1ccc(=O)[nH]c1	3	-5	-46	73	0	28*
COc1ccc2c(c1)CC/C(=C/c1ccco1)C2=O	3	-2	-9	u	1	+
CCCCOC(=O)c1ccc(N)cc1	2	-3	-9	+	1	118*
Nc1ccc(-c2nc3ccccc3o2)cc1	x	9	-17	50	x	3.2*
Cc1cccc(C)c1NC(=O)Cn1cnc2c(=O)n(C)c(=O)n(C)c21	9	7	0	-17	0	1
CCOC(=O)c1ccc(CN(Cc2ccc(C)cc2)S(=O)(=O)c2cccc([N+](=O)[O-])c2)cc1	7	-2	4	-10	0	6
COc1ccc(-n2c(CCc3ccccc3)n[nH]c2=S)cc1	0	10	-9	-4	0	-6
O=C(O)c1ccccc1CSc1ncccc1C(=O)O	-2	2	17	5	1	-12
O=C(O)c1ccc2ncsc2c1	23	62*	24	-5	1	7
Cc1ccc(NC(=O)CCNC(=O)c2ccc(Br)cc2)cc1S(=O)(=O)N1CCCCCC1	x	x	-15	x	x	x
CC(C)CC(=O)N1CCN(Cc2cccc(F)c2)CC1	72*	19	1	-3	0	4
NC(=O)/C(=C/c1ccco1)NC(=O)c1ccc(Br)o1	x	29*	-17	x	1	x
Oc1ccccc1C=Nc1ccccc1-c1nc2ccccc2[nH]1	5	5	-9	5.7*	2	58*
O=C(N/N=C\c1ccc(Cl)s1)C1COc2ccccc2O1 (stereo unspecified)	-5	0	-8	4	2	-4
Cc1ccc(S(=O)(=O)N2CCCCC2)cc1NC(=O)COC(=O)c1ccc2c(c1)OCO2	-1	3	-3	2.0*	1	61
CCOC(=O)c1nnc(-c2ccccc2)nc1N1CC(C)OC(C)C1 (stereo unspecified)	2	-5	10	9	-1	-5
Cc1ccc(C(CC(=O)N2CCCC2)c2ccccc2)c(O)c1 (stereo unspecified)	x	-2	-1	-4	x	3
O=C(NCC1CCCO1)c1ccccc1NS(=O)(=O)c1ccc(Br)s1 (stereo unspecified)	x	x	19	x	x	x
CCOC(CCc1c(C)nc(NC(C)=O)[nH]c1=O)OCC	4	-4	5	-6	3.1*	-4
O=c1cc(-c2ccc([N+](=O)[O-])cc2)nc2cc(-c3ccc(F)cc3)[nH]n12	13	2	8	63	1	+
COc1ccccc1C1Nc2cccc3cccc(c23)N1	0	-4	13	u	0	u
